# Measurements: PubChem BioAssay (NCATS)
# Results filed as inconclusive are left out. Entries that show only a call come without a potency. Activity calls are given as the source filed them. The call rests on the fitted dose curve; in most records, active means well fitted inhibition curve with a large enough effect; inconclusive means small, poorly fitted or top-dose-only effect; inactive means flat fitted curve, though single readings scatter. Starred links: 1 amine or outer side, 2 acyl side, 3 side chain; linkers in the order of their positions; H or OH if unused. Positions of bridges follow the written chain, without caps; N, C: chain ends. Non-standard residues stand in square brackets, D forms with d. Residues, ends and D or L forms follow the SMILES beside them. Chains are numbered I, II in the order given. *: point of attachment. Actinocin(9to1) = Cc1c2oc3c(C)ccc(C(=O)[*:1])c3nc-2c(C(=O)[*:2])c(N)c1=O; NMeV = CN[CH](C(=O)O)C(C)C; Nva = CCC[C@H](N)C(=O)O; Cbz = O=C(OCc1ccccc1)*; Sar = CNCC(=O)O
# Tested on: MCC-13
# Assay: qHTS assay to identify novel small-molecules to repurpose for Merkel cell carcinoma treatment (AID 1296009); further: nearly all actives have a fitted effect of over 60% in size
# Settings: MCC and control cell lines, CellTiter-Glo viability, 72 h; series mostly up to 46 µM
# Outline: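 After compound transfer in DMSO, plates were kept 72 hr at 37 degree celsius. Luminescent ATP signal from CellTiter-Glo served as viability measure, normalized against DMSO and no-cell controls.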
# Potency means the concentration at half of the fitted maximal effect.
row,Compound,Potency
1,CON=C(C(=O)N[C@@H]1C(=O)N2C(C(=O)O)=C(Cn3ccc(=N)n3CCO)CS[C@H]12)c1csc(N)n1,inactive
2,O=C(O)C=Cc1ccc(Cn2ccnc2)cc1,inactive
3,NC(=O)c1ncn([C@@H]2O[C@H](CO)[C@@H](O)[C@@H]2O)c1O,inactive
4,OCCN1C[C@H](O)[C@@H](O)[C@H](O)[C@@H]1CO,inactive
5,c1ccc(CNc2nc(NCc3ccccc3)c3ccccc3n2)cc1,inactive
6,CCC[C@@H](C=O)NC(=O)[C@H](CC(C)C)NC(=O)[C@H](CC(C)C)NC(=O)OCc1ccccc1 (Cbz-Leu-Leu-[Nva]-aldehyde),3.32 µM (active)
7,COC(=O)C1C2CC3c4[nH]c5cc(OC)ccc5c4CCN3CC2CC(OC(=O)c2cc(OC)c(OC)c(OC)c2)C1OC (stereo not given),inactive
8,C=C[C@@H]1CN2CCC1C[C@H]2[C@H](O)c1ccnc2ccc(OC)cc12 (stereo not given in full),inactive
9,CC(=CC(=O)Nc1ccccc1C(=O)O)c1ccc2ccccc2c1,inactive
10,C=C1C[C@@]2(O)O[C@@]3(C[C@H]2C(C)C)[C@H](C)CC[C@H]13,inactive
11,O=C1c2cccc(O)c2C(=O)c2c(O)cc(CO)cc21,inactive
12,CC(=O)O[C@H]1C[C@@H]2CC[C@H]3[C@H]4C[C@H]([N+]5(C)CCCCC5)[C@@H](OC(C)=O)[C@@]4(C)CC[C@@H]3[C@@]2(C)C[C@H]1N1CCCCC1,inactive
13,CN(C)CC[C@H](c1ccc(Cl)cc1)c1ccccn1,inactive
14,CCCCCCCN(CC)CCCC(O)c1ccc(NS(C)(=O)=O)cc1 (stereo not given),inactive
15,C[C@H](NC(=O)Cc1cc(F)cc(F)c1)C(=O)N[C@H](C(=O)OC(C)(C)C)c1ccccc1,inactive
16,Cc1noc(-c2ccc(CSCCC(=O)O)cc2)c1NC(=O)OC(C)c1ccccc1Cl (stereo not given),inactive
17,O=[N+]([O-])c1cn2c(n1)OC[C@@H](OCc1ccc(OC(F)(F)F)cc1)C2,inactive
18,C[C@H](NC(=O)[C@@H](O)c1cc(F)cc(F)c1)C(=O)N[C@@H]1C(=O)N(C)c2ccccc2-c2ccccc21,inactive

row,Compound,Potency
1,O=c1ccn([C@@H]2O[C@H](CO)[C@H](O)[C@@H]2F)c(=O)[nH]1,inactive
2,OC[C@@H](O)[C@@H](O)[C@H](O)[C@@H](O)CO,inactive
3,CC(=O)N1CCN(c2ccc(OCc3nn(C)c(C)c3-c3cccc4c(CCCOc5cccc6ccccc56)c(C(=O)O)n(Cc5cccnc5)c34)cc2)CC1,inactive
4,CN[C@H](CC(C)C)C(=O)N[C@H]1C(=O)N[C@@H](CC(N)=O)C(=O)N[C@@H]2C(=O)N[C@H]3C(=O)N[C@H](C(=O)N[C@H](C(=O)O)c4cc(O)cc(O)c4-c4cc3ccc4O)[C@H](O)c3ccc(c(Cl)c3)Oc3cc2cc(c3O[C@@H]2O[C@H](CO)[C@@H](O)[C@H](O)[C@@H]2O[C@H]2C[C@](C)(N)[C@H](O)[C@H](C)O2)Oc2ccc(cc2Cl)[C@H]1O,inactive
5,CC(=O)OCC(=O)[C@@]12N=C(C)O[C@H]1C[C@H]1[C@@H]3CCC4=CC(=O)C=C[C@]4(C)[C@@H]3[C@@H](O)C[C@@]12C,inactive
6,CN1[C@H]2CC(OC(=O)[C@@H](CO)c3ccccc3)C[C@H]1[C@H]1O[C@H]12 (stereo not given in full),inactive
7,C=C1CCC2[C@](C)(CO)C(O)CC[C@]2(C)C1CC=C1C(=O)OCC1O (stereo not given in full),inactive
8,NC1=N[C@H]2[C@H](CS[C@H]2CCCCC(=O)O)N1,inactive
9,N#CNC(=NCCCCCCOc1ccc(Cl)cc1)Nc1ccncc1,0.0372 µM (active)
10,CN[C@H]1[C@@H](O)[C@@H]2O[C@@H]3O[C@H](C)CC(=O)[C@]3(O)O[C@@H]2[C@@H](NC)[C@H]1O,inactive
11,COc1ccc(C(C)=O)c(O)c1,inactive
12,N#CC(=C(O)c1ccc(Cl)cc1Cl)c1nc2cc(Cl)ccc2c(=O)[nH]1,inactive
13,C[C@H](NCc1ccc2c(c1)nc(NC(=O)c1ccc(-c3cn[nH]c3)s1)n2CCc1ccccc1)C(C)(C)C,10.5 µM (active)
14,O=C(C=CC#Cc1cccc(NS(=O)(=O)c2ccccc2)c1)NO,14.8 µM (active)
15,C[C@](Cc1c[nH]c2ccccc12)(NC(=O)OC1C2CC3CC(C2)CC1C3)C(=O)NC[C@H](NC(=O)CCC(=O)O)c1ccccc1 (stereo not given in full),inactive
16,CN(N=O)C(=O)N[C@H]1C(O)OC(CO)[C@@H](O)[C@H]1O (stereo not given in full),inactive
17,"Cc1c2oc3c(C)ccc(C(=O)NC4C(=O)NC(C(C)C)C(=O)N5CCCC5C(=O)N(C)CC(=O)N(C)C(C(C)C)C(=O)OC4C)c3nc-2c(C(=O)NC2C(=O)NC(C(C)C)C(=O)N3CCCC3C(=O)N(C)CC(=O)N(C)C(C(C)C)C(=O)OC2C)c(N)c1=O (stereo not given) (I: TVP[Sar][NMeV] / II: TVP[Sar][NMeV]; ester I:1-I:C, II:1-II:C; linker I:N-II:N via Actinocin(9to1); configuration not given here)",inactive
